Measurements from PubChem BioAssay.
The source made the active and inactive calls. Unless noted, no rule for the calls is given here.

Tests used:
[1] = resazurin metabolic signal in HepG2 cells – cell-based, resazurin fluorescence, 24 h, PK04 Diversity Set, profiling panel (AID 1172); conditions: HepG2 viability, higher = more signal; also: test concentration not given here
[2] = budding yeast growth changes without added modifier – OD600, strain BY4716, 24 h, basal condition, primary screen (AID 1173); conditions: S. cerevisiae BY4716 growth, OD600, 24 h; higher = more signal, called active from +8 up or from −8 down
[3] = viability profiling in MM1S myeloma cells – cell-based, resazurin fluorescence, basal, 24 h, PK04 Diversity Set, profiling panel (AID 1174); conditions: higher = more signal, called active from +8 up or from −8 down;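 also: MM1S multiple myeloma cell line; test concentration not given here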
[4] = target: Dihydroorotate dehydrogenase (quinone), mitochondrial (Plasmodium falciparum (isolate 3D7)) (UniProt Q08210); test: inhibition of P. falciparum DHODH – biochemical, C-terminal His tag, absorbance 600 nm, primary screen (AID 1175); conditions: PfDHODH enzyme, DCIP absorbance 600 nm; higher = more signal, called active from +8 up or from −8 down;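 also: recombinant parasite enzyme with a five histidine tag at its C terminus; test concentration not given here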
Chain of Dihydroorotate dehydrogenase (quinone), mitochondrial (Plasmodium falciparum (isolate 3D7)) (Q08210 whole entry, looked up): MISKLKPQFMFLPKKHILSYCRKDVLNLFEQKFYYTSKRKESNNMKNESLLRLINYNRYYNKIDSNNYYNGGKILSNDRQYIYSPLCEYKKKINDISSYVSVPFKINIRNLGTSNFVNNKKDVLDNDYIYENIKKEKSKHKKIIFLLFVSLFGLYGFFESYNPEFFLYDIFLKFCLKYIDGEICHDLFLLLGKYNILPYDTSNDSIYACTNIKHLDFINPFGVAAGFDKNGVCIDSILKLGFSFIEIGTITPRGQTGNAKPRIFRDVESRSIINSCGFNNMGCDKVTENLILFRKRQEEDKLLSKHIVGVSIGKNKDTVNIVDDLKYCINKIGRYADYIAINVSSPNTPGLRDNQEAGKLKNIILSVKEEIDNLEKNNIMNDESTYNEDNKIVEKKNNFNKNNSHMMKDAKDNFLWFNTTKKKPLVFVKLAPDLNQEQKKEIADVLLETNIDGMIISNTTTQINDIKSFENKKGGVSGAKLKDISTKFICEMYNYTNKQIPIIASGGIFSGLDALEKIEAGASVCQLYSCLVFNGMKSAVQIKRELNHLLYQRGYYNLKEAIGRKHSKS

[5] = inhibition of PAO1 biofilm formation – strain PAO1, LB-PBS medium, absorbance 600 nm, primary screen (AID 1176); also: test concentration not given here; conditions: P. aeruginosa PAO1 growth/biofilm, A600, 12 h; higher = more signal
[6] = growth modulation of vineyard yeast isolate – strain RM11-1a, OD600, basal, 24 h, primary screen (AID 1177);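 also: cultures grown under basal conditions with no added stressor; test concentration not given here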; conditions: S. cerevisiae RM11-1a growth, OD600, 24 h; higher = more signal, called active from +8 up or from −8 down
[7] = growth of efflux-deficient E. coli DRC39 – strain DRC39, OD650, 24 h, E. coli filamentation inducers, primary screen (AID 1178);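 also: growth measured as culture turbidity by optical density at 650 nm; test concentration not given here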; conditions: E. coli DRC39 acrAB, higher = more signal, called active from +8 up or from −8 down
[8] = growth of efflux-deficient E. coli DRC39 – strain DRC39, OD650, 48 h, E. coli filamentation inducers, primary screen (AID 1179);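 also: screen aims at cell division blockers that make cells filament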; conditions: E. coli DRC39 delta-acrAB growth, higher = more signal, called active from +8 up or from −8 down
[9] = viability profiling in RPMI8226 myeloma cells – cell-based, resazurin fluorescence, basal, 24 h, PK04 Diversity Set, profiling panel (AID 1180); conditions: higher = more signal;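 also: RPMI8826 multiple myeloma cell line at 5000 cells per well; test concentration not given here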
[10] = target: E3 ubiquitin-protein ligase XIAP (Homo sapiens) (UniProt P98170); test: small molecules binding XIAP protein – biophysical, small-molecule microarray, fluorescence 635 nm, primary screen (AID 1181); conditions: higher = more signal;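 also: score merges 667 nm emission and signal to noise over triplicate slides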
Chain of E3 ubiquitin-protein ligase XIAP (Homo sapiens) (P98170 whole entry, looked up): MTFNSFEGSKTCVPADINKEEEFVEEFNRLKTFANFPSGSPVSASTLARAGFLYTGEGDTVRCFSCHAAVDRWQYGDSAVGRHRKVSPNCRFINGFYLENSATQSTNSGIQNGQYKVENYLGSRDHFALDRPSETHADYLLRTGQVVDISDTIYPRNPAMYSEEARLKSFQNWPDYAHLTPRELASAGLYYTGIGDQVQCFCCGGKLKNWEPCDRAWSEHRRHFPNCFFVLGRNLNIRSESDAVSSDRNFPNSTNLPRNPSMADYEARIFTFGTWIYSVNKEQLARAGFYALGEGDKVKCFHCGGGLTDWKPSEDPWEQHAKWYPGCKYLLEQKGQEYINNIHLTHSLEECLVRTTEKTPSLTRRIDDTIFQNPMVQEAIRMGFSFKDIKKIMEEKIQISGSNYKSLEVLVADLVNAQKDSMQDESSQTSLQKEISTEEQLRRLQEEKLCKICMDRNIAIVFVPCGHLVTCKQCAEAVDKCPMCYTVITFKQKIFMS

Structure (SMILES) | z-score [1] | z-score [2] | z-score [3] | composite z-score [4] | z-score [5] | z-score [6] | z-score [7] | z-score [8] | z-score [9] | composite z-score [10]
COCCOC(=O)N1C(=O)[C@@]2(c3cc(C#Cc4ccc(OC)cc4)ccc31)[C@H](c1ccc(O)cc1)N1[C@H](c3ccccc3)[C@H](c3ccccc3)OC(=O)[C@H]1[C@@H]2C(=O)Nc1nc2ccccc2s1 | -0.719 | -0.442 (inactive) | -0.72 (inactive) | -0.455 (inactive) | 0.819 (inactive) | 0.363 (inactive) | -0.184 (inactive) | -0.0404 (inactive) | -0.61 | 0.0345
CC(C)(C)OC(=O)CC[C@]1(C(N)=O)N=C(c2ccc(OCCCO)cc2)O[C@H]1c1ccccc1 | -0.49 | 0.45 (inactive) | -0.689 (inactive) | -0.0959 (inactive) | 0.55 (inactive) | 0.663 (inactive) | -0.218 (inactive) | -0.585 (inactive) | -0.676 | 0.12
COCCOC(=O)N1C(=O)[C@@]2(c3ccccc31)[C@H](C(=O)N1CCCCCCC1)[C@H]1C(=O)O[C@H](c3ccccc3)[C@H](c3ccccc3)N1[C@@H]2c1ccc(OCCO)cc1 | -0.329 | 1.79 (inactive) | -0.44 (inactive) | 1.15 (inactive) | 2.29 (inactive) | 2.47 (inactive) | -0.643 (inactive) | -0.623 (inactive) | -0.281 | 2.5
C#CCN1[C@H](/C=C/C2CC2)[C@H](Cc2ccccc2)OC(=O)[C@@H]1Cc1ccccc1 | 0.512 | 0.169 (inactive) | 0.214 (inactive) | -0.627 (inactive) | -0.283 (inactive) | 0.0319 (inactive) | -0.463 (inactive) | -0.144 (inactive) | 0.454 | 0.0853
CC(C)(C)OC(=O)CC[C@]1(C(=O)NCCN2CCOCC2)COC(c2ccc(OCCCO)cc2)=N1 | 0.0093 | 0.321 (inactive) | 0.382 (inactive) | 0.731 (inactive) | -0.525 (inactive) | 0.345 (inactive) | 0.119 (inactive) | 1.18 (inactive) | 0.513 | -0.0118
CC(C)[Si](C#C[Si](C(C)C)(C(C)C)C(C)C)(O[C@H](C)c1cn(Cc2ccccc2)nn1)C(C)C | 0.0403 | 0.745 (inactive) | 1.74 (inactive) | -0.348 (inactive) | 0.419 (inactive) | -0.0006 (inactive) | -0.118 (inactive) | 0.164 (inactive) | 0.776 | 0.013
[N-]=[N+]=NCc1ccccc1[C@@H]1OC(c2ccc(OCCCO)cc2)=N[C@]1(CCS(=O)(=O)c1ccccc1)C(=O)N1CCCCC1 | -0.227 | 0.287 (inactive) | -0.814 (inactive) | 0.667 (inactive) | 0.286 (inactive) | -0.0163 (inactive) | -0.523 (inactive) | -0.213 (inactive) | -0.808 | 0.0174
CC(=O)NCCCC[C@@H]1NC(=O)[C@H]2C[C@@H](C(=O)O)[C@@H](c3ccc(O)cc3)N2C1=O | 0.273 | -1.35 (inactive) | -0.481 (inactive) | -0.24 (inactive) | 0.711 (inactive) | 3.29 (inactive) | -1.91 (inactive) | -0.879 (inactive) | 0.002 | 0.5
CCCNC(=O)[C@@H]1c2ccccc2C(=O)N(Cc2ccccc2OC)[C@H]1c1ccc(CO)cc1 | -0.314 | -0.42 (inactive) | -1.32 (inactive) | -0.486 (inactive) | -0.0933 (inactive) | 0.262 (inactive) | 0.324 (inactive) | 0.285 (inactive) | -0.694 | -0.113
CCCCCCCCCCC(O)C1C=CC2C(=O)NC(=O)C2N1Nc1ccc(Cl)cc1Cl (stereo not given) | -2.55 | -1.08 (inactive) | -1.76 (inactive) | 0.762 (inactive) | 0.201 (inactive) | 1.69 (inactive) | -0.801 (inactive) | -1.27 (inactive) | -1.51 | -0.102
C=C(CCCC)/C(=C/C[C@H](OC(=O)c1ccncc1)c1ccc(OCCO)cc1)c1cc(C(=O)OC)ccc1OC | -0.113 | 0.409 (inactive) | -0.266 (inactive) | -4.01 (inactive) | -0.693 (inactive) | 0.395 (inactive) | -0.981 (inactive) | -0.581 (inactive) | -0.691 | 0.22
CC(C)CCC[C@@H](C)[C@H]1CC[C@@]2(C)C3=C(CC[C@]12C)[C@@]1(C)CC[C@H](OC(=O)c2ccc(C(F)(F)F)nc2)C(C)(C)C1CC3 (stereo not given in full) | 0.305 | -0.473 (inactive) | 0.175 (inactive) | -1.08 (inactive) | 0.188 (inactive) | -2.03 (inactive) | 0.634 (inactive) | 0.762 (inactive) | 0.605 | -0.161
CC(c1ccccc1)C(O)C1C=CC2C(=O)N(c3ccccc3)C(=O)C2N1Nc1ccccc1 (stereo not given) | -1.45 | -0.652 (inactive) | -1.4 (inactive) | -0.191 (inactive) | 0.67 (inactive) | 0.0166 (inactive) | -0.0789 (inactive) | -0.565 (inactive) | -1.28 | 0.255
C=C(CCCC)/C(=C/C[C@H](OC(C)=O)c1ccc(OCCO)cc1)c1cnc2ccccc2c1 | 0.846 | -0.0576 (inactive) | -1.42 (inactive) | -3.75 (inactive) | 0.403 (inactive) | -0.476 (inactive) | 0.187 (inactive) | 0.225 (inactive) | 0.228 | -0.312
O=C1O[C@@H](c2ccccc2)[C@@H](c2ccccc2)N2[C@@H](c3ccc(OCCO)cc3)[C@]3(C(=O)Nc4ccc(C#CC5=CCCCC5)cc43)[C@@H](C(=O)N3CCCCCCC3)[C@H]12 | -0.399 | 0.593 (inactive) | 0.0902 (inactive) | -0.73 (inactive) | 1.77 (inactive) | 0.911 (inactive) | -1.32 (inactive) | 0.0745 (inactive) | 0.152 | 0.642
[N-]=[N+]=NCc1ccccc1[C@@H]1OC(c2ccc(OCCCO)cc2)=N[C@]1(CCS(=O)(=O)c1ccccc1)C(N)=O | -0.493 | -0.583 (inactive) | -0.163 (inactive) | -0.449 (inactive) | -0.651 (inactive) | 0.573 (inactive) | 0.0745 (inactive) | 0.859 (inactive) | 0.0529 | 0.243
COc1ccccc1CN1C(=O)c2ccccc2[C@@H](C(=O)NCc2ccccc2)[C@@H]1c1ccc(CO)cc1 | -0.678 | 0.0688 (inactive) | 0.122 (inactive) | 0.942 (inactive) | -0.0528 (inactive) | -0.0226 (inactive) | -0.236 (inactive) | -0.36 (inactive) | 0.427 | -0.193
CCCCCN1CC=CC23O[C@@H]4C=CCOC(=O)[C@@H]4[C@H]2C(=O)N(C(C)CO)[C@@H]3C1=O (stereo not given in full) | 0.0677 | -0.738 (inactive) | -0.278 (inactive) | -0.478 (inactive) | 0.77 (inactive) | -1.16 (inactive) | -0.232 (inactive) | -0.443 (inactive) | 0.003 | -0.269
O=C1C2C=CC(C(O)COCc3ccccc3)N(Nc3ccc([N+](=O)[O-])cc3)C2C(=O)N1c1ccccc1 (stereo not given) | 0.0505 | 0.858 (inactive) | 0.391 (inactive) | -0.262 (inactive) | 0.589 (inactive) | 0.498 (inactive) | 0.24 (inactive) | 0.613 (inactive) | 0.948 | 0.0604
CN1C(=O)C2C=CC(C(O)c3c(F)cccc3Cl)N(NC(=O)OC(C)(C)C)C2C1=O (stereo not given) | -0.417 | 0.357 (inactive) | -0.414 (inactive) | 0.17 (inactive) | 0.791 (inactive) | 0.0301 (inactive) | -0.775 (inactive) | -0.181 (inactive) | -0.301 | 0.0951
O=C1C2C=CC(C(O)c3cc(C(F)(F)F)cc(C(F)(F)F)c3)N(Nc3ccccc3)C2C(=O)N1c1ccccc1 (stereo not given) | -0.621 | -3.15 (inactive) | -1.87 (inactive) | 0.399 (inactive) | 1.41 (inactive) | 0.596 (inactive) | -0.921 (inactive) | -0.284 (inactive) | -2.49 | 0.0191
